The values that follow come from article PMC7862700, “An all-to-all approach to the identification of sequence-specific readers for epigenetic DNA modifications on cytosine”.

Common to all, as to experiment: DAPPL (digital affinity profiling via proximity ligation, sequencing); 10 mM Tris-HCl pH 7.5, 50 mM NaCl, 1 mM DTT, 4% glycerol, room temperature, 30 min; GST-TFs on glutathione beads, 16-mer random dsDNA library, 0.1% formaldehyde crosslink after washing; high values mean tight binding
Holding throughout (conditions): protein: recombinant; tags: N-terminal GST; dsDNA, one strand shown

In one test the target is T1, GABPA (Homo sapiens, UniProt Q06546 1-454).
T1 sequence: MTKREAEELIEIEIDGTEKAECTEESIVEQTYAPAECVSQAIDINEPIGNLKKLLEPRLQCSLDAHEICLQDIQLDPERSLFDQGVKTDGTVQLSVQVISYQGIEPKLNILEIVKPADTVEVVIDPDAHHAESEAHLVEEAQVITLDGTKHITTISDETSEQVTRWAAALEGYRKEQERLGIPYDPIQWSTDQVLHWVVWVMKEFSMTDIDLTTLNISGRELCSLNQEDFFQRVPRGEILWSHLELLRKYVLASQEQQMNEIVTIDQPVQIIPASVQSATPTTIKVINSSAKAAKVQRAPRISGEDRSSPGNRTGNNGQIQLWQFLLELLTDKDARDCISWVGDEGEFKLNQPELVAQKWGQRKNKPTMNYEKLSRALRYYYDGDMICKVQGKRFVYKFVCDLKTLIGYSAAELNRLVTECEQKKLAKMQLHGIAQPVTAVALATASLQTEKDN
The method in brief: (§1)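 Binding signal is defined as a hexamer's read frequency for one factor over its frequency for the tag-only sample. To obtain reads, GST-fused human transcription factors were expressed in yeast, captured on glutathione beads, barcoded with DNA and pooled with that sample. Pools met 200 nmole of a 16-mer random double-stranded DNA library in Tris/NaCl/DTT/glycerol buffer for 30 min at room temperature before washing, 0.1% formaldehyde crosslinking, proximity ligation (BsaI/T4 ligase, 1 h, 37 °C), PCR and Illumina NextSeq500 sequencing.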

The next test addresses ELF1 (Homo sapiens, UniProt P32519 1-619). The method in brief: as §1
In the next test the target is SPI1 (Homo sapiens, UniProt P17947 1-270). The method in brief: as §1
The next test has as its target ELF4 (Homo sapiens, UniProt Q99607 1-663). The procedure, abridged:
as §1

The target in another test is T2, ELK4 (Homo sapiens, UniProt P28324-2 1-405).
T2 sequence: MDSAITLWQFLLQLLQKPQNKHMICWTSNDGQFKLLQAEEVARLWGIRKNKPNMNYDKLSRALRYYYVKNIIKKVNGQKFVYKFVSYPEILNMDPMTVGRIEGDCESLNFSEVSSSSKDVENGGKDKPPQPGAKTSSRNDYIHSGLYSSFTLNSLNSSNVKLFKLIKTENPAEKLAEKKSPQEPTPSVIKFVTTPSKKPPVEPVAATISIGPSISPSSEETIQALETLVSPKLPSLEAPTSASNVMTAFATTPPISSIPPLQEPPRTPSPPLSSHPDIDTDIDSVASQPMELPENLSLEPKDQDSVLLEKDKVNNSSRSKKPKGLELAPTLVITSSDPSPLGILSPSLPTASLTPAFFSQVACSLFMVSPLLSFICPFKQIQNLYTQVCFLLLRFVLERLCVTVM
The procedure, abridged:
as §1

The next test has as its target T3, ETV2 (Homo sapiens, UniProt O00321 1-342).
T3 sequence: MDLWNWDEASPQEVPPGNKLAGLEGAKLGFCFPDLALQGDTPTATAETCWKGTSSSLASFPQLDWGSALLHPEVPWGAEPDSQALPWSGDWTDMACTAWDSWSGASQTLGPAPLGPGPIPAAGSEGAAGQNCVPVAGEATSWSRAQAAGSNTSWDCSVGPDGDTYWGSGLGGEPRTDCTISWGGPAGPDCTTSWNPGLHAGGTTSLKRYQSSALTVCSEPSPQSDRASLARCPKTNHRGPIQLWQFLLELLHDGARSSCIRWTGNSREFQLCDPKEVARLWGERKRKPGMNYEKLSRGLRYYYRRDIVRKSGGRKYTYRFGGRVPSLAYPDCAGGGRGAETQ
The method in brief:
as §1

A further test deals with T4, SPDEF (Homo sapiens, UniProt O95238 1-335).
T4 sequence: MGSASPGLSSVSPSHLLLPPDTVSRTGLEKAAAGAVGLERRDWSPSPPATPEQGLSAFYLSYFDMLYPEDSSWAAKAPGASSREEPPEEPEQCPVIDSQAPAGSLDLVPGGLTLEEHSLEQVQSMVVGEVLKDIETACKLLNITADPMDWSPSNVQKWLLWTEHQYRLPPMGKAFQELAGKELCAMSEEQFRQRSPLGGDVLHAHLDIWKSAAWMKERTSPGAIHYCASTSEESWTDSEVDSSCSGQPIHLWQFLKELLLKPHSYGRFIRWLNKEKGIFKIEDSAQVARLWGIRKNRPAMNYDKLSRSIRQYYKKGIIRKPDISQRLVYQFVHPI
The method in brief: as §1

Another test has as its target T5, ETV7 (Homo sapiens, UniProt Q9Y603 1-341).
T5 sequence: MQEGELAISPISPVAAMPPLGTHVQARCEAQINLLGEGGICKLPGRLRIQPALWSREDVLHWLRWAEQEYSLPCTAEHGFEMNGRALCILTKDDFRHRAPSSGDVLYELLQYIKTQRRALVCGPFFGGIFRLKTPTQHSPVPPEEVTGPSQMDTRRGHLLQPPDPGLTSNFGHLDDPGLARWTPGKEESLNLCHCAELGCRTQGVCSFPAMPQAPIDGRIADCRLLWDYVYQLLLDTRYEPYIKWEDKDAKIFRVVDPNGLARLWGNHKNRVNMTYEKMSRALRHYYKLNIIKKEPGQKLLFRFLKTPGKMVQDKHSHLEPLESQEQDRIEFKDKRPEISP
The procedure, abridged:
as §1

The target of a further test is T6, ETV3 (Homo sapiens, UniProt P41162-2 1-143).
T6 sequence: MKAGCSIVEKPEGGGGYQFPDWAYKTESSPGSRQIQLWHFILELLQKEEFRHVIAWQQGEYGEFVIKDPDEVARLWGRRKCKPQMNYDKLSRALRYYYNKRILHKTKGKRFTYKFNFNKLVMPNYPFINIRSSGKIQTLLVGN
The method in brief:
as §1

A further test concerns the target SPIB (Homo sapiens, UniProt Q01892 1-262). The procedure, abridged: as §1
The target of another test is T7, ERF (Homo sapiens, UniProt P50548 1-548).
T7 sequence: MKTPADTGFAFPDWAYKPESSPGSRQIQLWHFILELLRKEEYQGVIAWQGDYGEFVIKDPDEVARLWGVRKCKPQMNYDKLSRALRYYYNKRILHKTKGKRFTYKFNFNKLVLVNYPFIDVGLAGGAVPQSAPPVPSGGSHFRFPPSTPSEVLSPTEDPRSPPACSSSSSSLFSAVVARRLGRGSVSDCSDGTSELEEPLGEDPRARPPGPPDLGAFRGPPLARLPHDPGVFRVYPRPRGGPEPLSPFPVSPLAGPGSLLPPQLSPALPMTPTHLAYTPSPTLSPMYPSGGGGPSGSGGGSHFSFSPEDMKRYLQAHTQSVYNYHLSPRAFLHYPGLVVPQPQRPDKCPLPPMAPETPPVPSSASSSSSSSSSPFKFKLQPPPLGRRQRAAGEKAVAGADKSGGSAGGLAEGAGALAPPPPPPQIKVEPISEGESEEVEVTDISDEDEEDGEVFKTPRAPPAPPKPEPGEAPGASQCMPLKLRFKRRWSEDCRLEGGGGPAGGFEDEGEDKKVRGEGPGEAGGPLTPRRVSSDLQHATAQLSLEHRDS
The method in brief:
as §1

For another test, the target named is T8, FEV (Homo sapiens, UniProt Q99581 1-238).
T8 sequence: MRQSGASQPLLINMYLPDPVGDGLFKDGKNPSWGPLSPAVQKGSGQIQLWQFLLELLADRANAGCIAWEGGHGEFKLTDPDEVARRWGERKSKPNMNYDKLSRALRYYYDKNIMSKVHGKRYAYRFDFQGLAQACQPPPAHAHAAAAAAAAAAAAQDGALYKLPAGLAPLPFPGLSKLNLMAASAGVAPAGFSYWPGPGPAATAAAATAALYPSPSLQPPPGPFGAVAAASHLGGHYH
The procedure, abridged: as §1

Sequence of ELF1 (P32519 whole entry): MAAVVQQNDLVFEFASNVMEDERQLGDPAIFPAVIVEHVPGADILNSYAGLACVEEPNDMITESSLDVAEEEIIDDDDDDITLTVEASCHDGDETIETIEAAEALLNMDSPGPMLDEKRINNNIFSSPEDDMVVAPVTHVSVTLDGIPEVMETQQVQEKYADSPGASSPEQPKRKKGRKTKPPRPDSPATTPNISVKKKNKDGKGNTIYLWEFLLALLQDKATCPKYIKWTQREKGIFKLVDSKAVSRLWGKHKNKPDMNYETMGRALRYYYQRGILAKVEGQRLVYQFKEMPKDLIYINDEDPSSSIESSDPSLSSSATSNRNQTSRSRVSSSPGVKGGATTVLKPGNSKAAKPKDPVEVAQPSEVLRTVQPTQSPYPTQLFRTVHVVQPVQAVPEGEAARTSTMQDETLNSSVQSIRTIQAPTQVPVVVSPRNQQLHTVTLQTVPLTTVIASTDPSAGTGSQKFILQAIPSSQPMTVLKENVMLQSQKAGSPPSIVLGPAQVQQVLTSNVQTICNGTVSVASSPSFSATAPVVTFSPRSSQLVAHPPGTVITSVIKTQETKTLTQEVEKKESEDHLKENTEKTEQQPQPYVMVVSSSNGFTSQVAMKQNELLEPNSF
Sequence of ELF4 (Q99607 whole entry): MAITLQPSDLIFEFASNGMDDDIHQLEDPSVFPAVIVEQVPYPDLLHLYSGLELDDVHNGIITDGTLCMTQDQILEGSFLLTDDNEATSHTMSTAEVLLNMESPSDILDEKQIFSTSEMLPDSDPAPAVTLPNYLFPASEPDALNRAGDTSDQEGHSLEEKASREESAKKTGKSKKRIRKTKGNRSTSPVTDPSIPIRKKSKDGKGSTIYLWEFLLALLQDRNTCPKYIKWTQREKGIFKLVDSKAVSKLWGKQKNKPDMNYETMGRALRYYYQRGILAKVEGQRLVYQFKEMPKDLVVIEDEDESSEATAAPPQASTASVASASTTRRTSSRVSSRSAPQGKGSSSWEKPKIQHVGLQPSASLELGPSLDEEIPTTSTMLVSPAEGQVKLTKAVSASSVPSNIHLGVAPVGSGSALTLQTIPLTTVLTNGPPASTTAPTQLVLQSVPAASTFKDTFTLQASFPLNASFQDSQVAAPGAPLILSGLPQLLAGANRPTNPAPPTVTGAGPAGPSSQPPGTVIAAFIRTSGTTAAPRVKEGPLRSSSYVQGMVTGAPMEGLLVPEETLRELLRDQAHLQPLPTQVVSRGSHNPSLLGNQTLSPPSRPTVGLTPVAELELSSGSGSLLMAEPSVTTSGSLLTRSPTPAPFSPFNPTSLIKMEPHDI
Sequence of SPIB (Q01892 whole entry): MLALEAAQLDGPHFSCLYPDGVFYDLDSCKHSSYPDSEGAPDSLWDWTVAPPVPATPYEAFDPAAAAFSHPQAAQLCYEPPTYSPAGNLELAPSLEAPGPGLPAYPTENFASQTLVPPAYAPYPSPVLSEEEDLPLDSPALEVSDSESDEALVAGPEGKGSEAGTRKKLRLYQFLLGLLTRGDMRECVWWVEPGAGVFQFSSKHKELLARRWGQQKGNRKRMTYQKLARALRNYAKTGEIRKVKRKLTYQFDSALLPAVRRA

With ATAGAC, the binding signal with GABPA was 1.04 fold enrichment (6-mer frequency, TF over GST control); with ELF1, 1.03 fold enrichment (6-mer frequency, TF over GST control); in the test with SPI1 it was 1.02 fold enrichment (6-mer frequency, TF over GST control); with ELF4, 1.01 fold enrichment (6-mer frequency, TF over GST control); in the test with ELK4 it was 1.02 fold enrichment (6-mer frequency, TF over GST control); in the test with ETV2, 1.08 fold enrichment (6-mer frequency, TF over GST control). For the same sequence, the binding signal with SPDEF was 1.01 fold enrichment (6-mer frequency, TF over GST control); with ETV7, 1.1 fold enrichment (6-mer frequency, TF over GST control); with ETV3 it was 1.02 fold enrichment (6-mer frequency, TF over GST control).
Consider GCAGCA, for which the binding signal in the test with ELF1 is 1.03 fold enrichment (6-mer frequency, TF over GST control); with SPIB, 1.02 fold enrichment (6-mer frequency, TF over GST control); with ELF4 it was 1.01 fold enrichment (6-mer frequency, TF over GST control); with ETV2, 1.01 fold enrichment (6-mer frequency, TF over GST control).
Take GCCAAC: the binding signal in the test with ELF1 is 1.01 fold enrichment (6-mer frequency, TF over GST control); in the test with ELF4, 1.04 fold enrichment (6-mer frequency, TF over GST control); with ERF it was 1.03 fold enrichment (6-mer frequency, TF over GST control).
GCCACC: the binding signal in the test with FEV was 1.01 fold enrichment (6-mer frequency, TF over GST control); with ELF4 it was 1 fold enrichment (6-mer frequency, TF over GST control); with ELK4, 1.03 fold enrichment (6-mer frequency, TF over GST control).
